Among the data in PubChem BioAssay AID720504 (National Center for Advancing Translational Sciences (NCATS), 2013) are max response, negative = inhibition and Potency values, retold here.

Each structure is given as a SMILES string. Hit rate of the full screen: of about 360,000 compounds, about 10,000 (2.8%) were called active. About 4% were inconclusive and are not listed. What follows is part of a selection rich in actives, with near analogues and random picks from the rest. Unmarked numbers belong to inactive results. Calls come from the whole dose curve; as a rule, active = well fitted inhibition curve with a large enough effect; inconclusive = small, poorly fitted or top-dose-only effect; inactive = flat fitted curve, though single readings scatter.
% is set by controls: 0 for no effect and ±100 for the full control effect; potency is the fitted concentration of half-maximal effect.

This assay deals with Serine/threonine-protein kinase PLK1 (Homo sapiens) (UniProt P53350). Put plainly: qHTS for Inhibitors of PLK1-PDB (polo-like kinase 1 - polo-box domain): Primary Screen. For max response, negative = inhibition: series mostly up to about 57 µM. Note: nearly all actives have a fitted effect of over 65% in size. As to conditions: Plk1 PBD binding of FITC phosphopeptide, fluorescence polarization. A general note: qHTS replaces the single test concentration by a dilution series.
Sequence of Serine/threonine-protein kinase PLK1 (Homo sapiens) (P53350 whole entry, looked up, the tested form may be a part): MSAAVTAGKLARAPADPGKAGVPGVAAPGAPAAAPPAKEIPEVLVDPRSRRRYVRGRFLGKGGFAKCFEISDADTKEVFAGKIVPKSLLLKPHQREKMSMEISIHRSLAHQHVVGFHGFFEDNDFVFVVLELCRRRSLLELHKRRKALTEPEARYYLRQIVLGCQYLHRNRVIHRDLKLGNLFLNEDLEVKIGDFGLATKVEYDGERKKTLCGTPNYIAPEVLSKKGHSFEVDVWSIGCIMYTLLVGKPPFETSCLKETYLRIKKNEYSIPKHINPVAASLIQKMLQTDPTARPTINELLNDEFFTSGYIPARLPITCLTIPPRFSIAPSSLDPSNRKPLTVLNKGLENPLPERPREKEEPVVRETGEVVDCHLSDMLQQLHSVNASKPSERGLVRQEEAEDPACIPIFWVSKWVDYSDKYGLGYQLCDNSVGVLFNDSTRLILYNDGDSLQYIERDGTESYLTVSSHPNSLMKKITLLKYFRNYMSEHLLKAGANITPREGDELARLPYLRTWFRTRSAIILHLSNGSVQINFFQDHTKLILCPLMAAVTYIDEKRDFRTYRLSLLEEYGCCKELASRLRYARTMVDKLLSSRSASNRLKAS
Take `CCc1nc2ccc(C(=O)Nc3cccc(OC)c3)cn2c1N(CCC(C)C)CCN(C)C`: the max response, negative = inhibition was 0.24%.

Regarding `Cc1ccc(Cn2cc(CN3CC(N4CCN(C)CC4)CS3(=O)=O)nn2)cc1` (stereo not given), the max response, negative = inhibition is -1.82%.

On to `CCOC(=O)c1cccc(NC(=O)CN(c2ccc(C)cc2)S(=O)(=O)c2c(C)noc2C)c1`, for which the max response, negative = inhibition was -3.68%.

Take `O=C1Nc2cc(C(=O)N3CCN(c4ccc(F)cc4)CC3)ccc2NC1CSCc1cccc(F)c1` (stereo not given): the Potency is 29.9 µM (active).

Turning to `COc1cc(/C=C/C(=O)Nc2ccc(OC)c(S(=O)(=O)N3CCOCC3)c2)ccc1OCC#N`, the max response, negative = inhibition was -0.928%.

`CCN(CC)C(=O)c1sc2nc(-c3ccccc3)ccc2c1N`: the max response, negative = inhibition was -8.25%.

Consider `CCc1ccc(C2C(C#N)=C(N)N(N(C)C)C3=C2C(=O)CCC3)s1` (stereo not given), for which the max response, negative = inhibition was 2.14%.

As for `Cc1ccccc1C(=O)Nc1ccccc1Sc1ccccc1`, the max response, negative = inhibition is 2.65%.

For `O=C(c1ccco1)N1CCN(C(=O)C2CC(c3ccc(F)cc3)=NO2)CC1` (stereo not given), the Potency was 26.7 µM (active).

With `O=C(O)c1ccccc1Cc1ccc(F)c2ccccc12`, the max response, negative = inhibition is -10.5%.

As to `CN(C)C(=O)c1cccc(-c2cnc3sc(NCc4ccc5c(c4)OCO5)nn23)c1`, the max response, negative = inhibition is -3.28%.

For `CCc1nc2c(OCCOc3ccccc3)cccn2c1N(C=O)Cc1ccc(OC)cc1`, the max response, negative = inhibition was -6.91%.

`CC1CCN(C(=S)c2cccc(O)c2)CC1`: the Potency was 18.9 µM (active).

As to `COc1ccccc1-c1cc(NC(C)=O)c2ncc(-c3ccc(F)cc3)n2c1`, the max response, negative = inhibition was -2.69%.

Take `Cc1ccc(OCc2nc(C#N)c(N3CCCC3)o2)cc1`: the Potency is 5.32 µM (active).

In the case of `CCOC(=O)C(=O)Nc1nc(-c2ccccc2)c(CC)s1`, the max response, negative = inhibition is -16.3%.

Consider `CC(=O)Nc1ccc(S(=O)(=O)Nc2ccc(N3CCCCC3)cc2)cc1`, for which the max response, negative = inhibition was -2.92%.

`O=C(c1ccc(C(F)(F)F)cc1)C1CCCN(C(=O)c2csnn2)C1` (stereo not given): the max response, negative = inhibition is 2.18%.

Consider `CCCCC[C@@H]1C=C(C(=O)O)[C@H](c2ccc(C#N)cc2)N1S(=O)(=O)c1ccc(C)cc1`, for which the max response, negative = inhibition was -5.69%.

For the molecule `COC(=O)c1cn(C(=O)c2ccc(Cl)cc2)c2ccccc12`, the max response, negative = inhibition was -5.55%.

As to `COc1ccc(COC[C@H](CC(C)C)N2CCN(C(=O)c3cccc(C(F)(F)F)c3)CCC2=O)cc1`, the max response, negative = inhibition is -20.7%.

As for `CCCCNC(=O)C[C@@H]1C[C@@]2(C(=O)OC)CC(C)(C)CC=C2N(Cc2ccco2)C1=O`, the max response, negative = inhibition was 0.813%.

As for `Cc1cc(=O)[nH]c2nnnn12`, the Potency was 23.8 µM (active).

Turning to `CC1Cc2ccccc2N1C(=O)CSc1nnc(-c2ccc(S(=O)(=O)N3CCCC3)cc2)n1C` (stereo not given), the max response, negative = inhibition was -7.29%.

With `Cc1ccc([C@H]2N[C@]3(CCCN(Cc4ccccc4)C3=O)[C@H]3C(=O)N(Cc4ccccc4)C(=O)[C@@H]23)cc1`, the max response, negative = inhibition was 5.77%.

Consider `COc1ccc(-c2ccc(CN3C(CC(C)C)C(=O)N(Cc4cn(CC5CCCCC5)nn4)CCS3(=O)=O)cc2)cc1` (stereo not given), for which the max response, negative = inhibition was -10.4%.

Consider `CC(C)c1ccc(NC(=O)Cn2ncc3ccccc32)cc1`, for which the max response, negative = inhibition was 5.15%.

For `Nc1ccccc1SC(C[N+](=O)[O-])c1ccccc1` (stereo not given), the Potency is 0.752 µM (active).

On to `Cc1ccc(C(=O)N2CC(=O)Nc3ccc(F)cc3C2c2ccc(F)cc2)cc1` (stereo not given), for which the max response, negative = inhibition is 1.6%.

As for `CCC(C)C(CO)NC(=O)/C=C/[C@H]1O[C@@H](n2cnc3c(NC(=O)c4ccccc4)ncnc32)[C@H](O)[C@@H]1O` (stereo not given in full), the max response, negative = inhibition was -12%.

Consider `Cc1noc(C)c1-c1ccc(C(=O)NCc2ccncc2)c2occc12`, for which the max response, negative = inhibition is -3.63%.

Take `COc1ccc(/C=N/NC(=O)C(C)N(c2ccc(OC)cc2)S(C)(=O)=O)cc1` (stereo not given): the Potency is 26.7 µM (active).

With `CCn1c(CC(=O)Nc2ccccc2)nnc1SCC(=O)N1CCOCC1`, the max response, negative = inhibition is -0.409%.

Consider `Cc1ccccc1C1=N/C(=C/c2cccnc2)C(=O)O1`, for which the max response, negative = inhibition is -12.6%.

On to `COc1ccc(C2C(C#N)=C(N)N(c3ncn[nH]3)C3=C2C(=O)CCC3)cc1` (stereo not given), for which the Potency is 26.7 µM (active).

With `Cc1sc2ncn(CC(=O)NCCN(C)C)c(=O)c2c1S(=O)(=O)N1CCC(C)CC1`, the max response, negative = inhibition is -12.5%.

`COc1ccc(C(=O)NCc2nnc(SCCOc3ccccc3)n2C)cc1`: the Potency was 16.8 µM (active).

With `Cc1cc(C)cc(NC(=O)C2CCCN2S(=O)(=O)c2cccc3cccnc23)c1` (stereo not given), the max response, negative = inhibition was -10.9%.

In the case of `Cn1cc(CNC(=O)c2ccc(OC3CCN(Cc4ccccn4)CC3)cc2)cn1`, the max response, negative = inhibition was -5.74%.

On to `O=C(Nc1ccccc1)C1CCN(C(=O)c2ccc(Br)cc2)CC1`, for which the max response, negative = inhibition is 1.93%.

For the molecule `CC(C)N1C(=O)c2ccccc2NC(=O)C1C(=O)NCc1cccs1` (stereo not given), the max response, negative = inhibition was -1.29%.

For the molecule `CSc1ccccc1C(=O)Nc1cccc(C(C)=O)c1`, the Potency was 23.8 µM (active).

Turning to `OCCC#Cc1ccc(N2C(c3ccsc3)=Cc3ccc(F)cc3C2c2c[nH]c3ccccc23)cc1` (stereo not given), the max response, negative = inhibition is -1.41%.

On to `O=C(CN1C(=O)/C(=C\c2ccccc2F)SC1=S)Nc1nc2ccccc2s1`, for which the max response, negative = inhibition is -28.6%.

As to `CCOC(=O)c1ccc(Nc2cc3ccccc3c(=O)[nH]2)cc1`, the max response, negative = inhibition is -11.1%.

As to `Cc1nc2ccc(NC(=O)c3cccc(S(=O)(=O)N4CCOCC4)c3)cc2s1`, the max response, negative = inhibition is -2.09%.

In the case of `Cc1ccc(C)c(C(O)c2ncc(-c3cccc4ccccc34)[nH]2)c1` (stereo not given), the max response, negative = inhibition was -3.49%.

Take `Cn1nnnc1SCc1cc(=O)[nH]c2ccccc12`: the max response, negative = inhibition was -18.7%.

Consider `CCOc1ccc(S(=O)(=O)NCCC(=O)NNC(=O)c2ccc(F)cc2)cc1`, for which the max response, negative = inhibition was -14.6%.

For `O=C(Nc1ccc(F)cc1)c1ccc(S(=O)(=O)NCc2cccnc2)cc1`, the max response, negative = inhibition is -1.16%.

Turning to `Cc1cc(C)c(C=NNc2nc3c([nH]2)c(=O)n(C)c(=O)n3C)c(C)c1`, the max response, negative = inhibition is -11.3%.

On to `Cc1ccc(-c2ccc(CN3C(C(C)C)C(=O)N(Cc4cn(CCC5OCCCO5)nn4)CCS3(=O)=O)cc2)cc1` (stereo not given), for which the max response, negative = inhibition was -2.35%.

On to `Cc1cc(Cl)ccc1-c1nc(NCCN(C)C)nc2ccsc12`, for which the max response, negative = inhibition is -8.63%.

For the molecule `O=C(CCc1[nH]c2ccccc2c1Sc1ccccc1)N(CCO)CCO`, the Potency is 29.9 µM (active).

Take `COc1ccc(C(=O)N2CCCC(C(=O)c3ccccc3OC)C2)cc1OC` (stereo not given): the max response, negative = inhibition was -20.4%.

Consider `CN=C1SC(CC(=O)Nc2ccc(C(=O)O)cc2)C(=O)N1C` (stereo not given), for which the max response, negative = inhibition is -12.2%.

With `Cc1cc(NC(=O)CCC(=O)N(c2cccc(F)c2)C(C(=O)NC2CCCC2)c2ccncc2)no1` (stereo not given), the max response, negative = inhibition is -7.93%.

Take `COC(=O)c1ccc2nc(-c3ccc(OC)c(OC)c3)c(Cc3ccccc3)n2c1`: the max response, negative = inhibition was -13.8%.

For `CN(C)/C=C1/Nc2ccccc2C1=O`, the Potency is 26.7 µM (active).

Consider `CC(C)Sc1ncnc2c1cnn2-c1ccccc1`, for which the max response, negative = inhibition is 2.81%.

For the molecule `CCC(=O)Nc1sc(C(=O)N2CCCCC2)c(C)c1C#N`, the max response, negative = inhibition was 0.524%.

For `COCOCCn1cc(CN2CCS(=O)(=O)N(Cc3ccc(-c4cccc(N(C)C)c4)cc3)C(CC(C)C)C2=O)nn1` (stereo not given), the max response, negative = inhibition was -14.2%.

On to `CCn1c(SC)nc(O)c(C(c2ccc(OC)c(O)c2)c2c(O)nc(SC)n(CC)c2=O)c1=O`, for which the Potency is 16.8 µM (active).

On to `O=S1(=O)C[C@@H](N2CCN(CCO)CC2)[C@H](COCc2ccccc2)N1`, for which the max response, negative = inhibition was -14.5%.

In the case of `CCCC/S(C)=N/S(=O)(=O)c1ccc(C)cc1` (stereo not given), the max response, negative = inhibition is -5.69%.

For the molecule `Cc1ccc(SCC(=O)N2CCN(c3ccc(F)cc3)CC2)cc1`, the max response, negative = inhibition is 4.7%.

`C=CCOc1ccc(/C=C2\SC(=S)N(CCC(=O)O)C2=O)cc1`: the Potency is 26.7 µM (active).

Regarding `COc1ccc(OCc2ccc(-c3nc4ccccc4c(=O)n3N)o2)cc1`, the max response, negative = inhibition is 2.15%.

As to `CC(=O)N1CC[n+]2c(-c3ccc([N+](=O)[O-])cc3)csc21`, the Potency is 9.47 µM (active).

In the case of `CCOc1cc(/C=C2\C(=N)N3N=C(C)SC3=NC2=O)ccc1OCCOc1ccccc1`, the max response, negative = inhibition was -10.7%.

Turning to `c1ccc(C(=NNc2nc3ccccc3s2)c2ccccn2)cc1`, the max response, negative = inhibition is -7.03%.

As to `CCOc1ccc(N(CC)S(=O)(=O)c2cccc3nsnc23)cc1`, the max response, negative = inhibition is -8.88%.

Regarding `CCOC(=O)C(NC(C)=O)C(=O)Nc1ccc(OC)cc1` (stereo not given), the max response, negative = inhibition is -7.21%.

Consider `O=C(NC(c1ccc(-c2ccccc2)cc1)c1cnccn1)C1CCN(CCOc2ccc(Cl)cc2Cl)CC1` (stereo not given), for which the max response, negative = inhibition is -2.44%.

For the molecule `O=C1/C(=C\c2ccc([N+](=O)[O-])cc2)CS(=O)(=O)C/C1=C/c1ccc([N+](=O)[O-])cc1`, the Potency is 4.23 µM (active).

With `CCCCC(=O)N(C)c1c(CC)nc2c(OCc3ccc(Cl)cc3Cl)cccn12`, the max response, negative = inhibition was -5.31%.

In the case of `Cc1ccc(S(=O)(=O)N2CCC(=O)N([C@H](COCc3ccccc3)C(C)C)CC2)cc1`, the max response, negative = inhibition was -7.98%.

Regarding `Cc1cccc(NC(=S)N2CCC(C(=O)c3ccc(F)cc3)CC2)c1`, the Potency is 2.99 µM (active).

For `CCCCCCNC(=O)O[C@H]1CN(C(=O)OC(C)C)N(C(=O)OC(C)C)[C@@H]2CN(S(=O)(=O)c3ccc(C)cc3)C[C@]12O`, the max response, negative = inhibition is -12.5%.

Consider `COc1ccc(Cl)cc1NC(=O)CCS(=O)(=O)c1cc2c(cc1C)NC(=O)CO2`, for which the max response, negative = inhibition was -11.9%.

In the case of `CCCCNC(=O)C[C@@H]1C[C@@]2(C(=O)OCC)CCC=C2N(Cc2cccc3ccccc23)C1=O`, the max response, negative = inhibition was -0.117%.

As to `COc1cccc(CSc2nc3nc(C)cc(C)n3n2)c1`, the max response, negative = inhibition was -14.8%.

On to `O=C(NCCOc1ccccc1)N1[C@H]2CC[C@@H]1C=C(c1ccc(F)cc1OCc1ccccc1)C2`, for which the max response, negative = inhibition was -5.72%.

On to `Cc1ccc(NC(=O)O/N=C/c2cccc([N+](=O)[O-])c2)cc1`, for which the max response, negative = inhibition was -16.5%.

In the case of `COc1ccc(C(=O)NCc2nnc(SCC(=O)NC3=NCCS3)n2C)cc1`, the max response, negative = inhibition was -0.0324%.

As for `CCOC(=O)C1CCCN(C(=O)c2ccc(N(C)C)cc2)CC1` (stereo not given), the max response, negative = inhibition was -4.5%.

Turning to `O=C(CN1C(=O)C2C3C=CC(C3)C2C1=O)Nc1nc(-c2ccccn2)cs1` (stereo not given), the max response, negative = inhibition was -7.14%.

On to `CCOC(=O)[C@]12CCCC=C1N(Cc1ccc3c(c1)OCO3)C(=O)[C@H](CC(=O)NCc1cccs1)C2`, for which the max response, negative = inhibition is -29.1%.

As to `COc1ccc(C(=O)C2CCCN(C(=O)c3ccc(OC)o3)C2)c(C)c1` (stereo not given), the max response, negative = inhibition is -27.3%.

For the molecule `COC(=O)c1ccc(NC(=O)C23CC4CC(C2)CC(n2cnc(Cl)n2)(C4)C3)cc1`, the Potency was 23.8 µM (active).
